# Measurements as given in PubChem BioAssay.
# Values joined by “and” are separate entries in the source; they are usually repeats but may differ in a detail not shown here. Equal values may be shown once. Inconclusive results are not listed. Active and inactive are the calls of the source.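 How the source made its calls, unless noted: active means thallium flux through the channel raised or lowered by more than 3 SD from vehicle-only wells, actives on both sides; inactive means the rest.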
# Tests used:
# [1] = tested on: Aerobactin synthetase IucA (Klebsiella pneumoniae); test: inhibition of K. pneumoniae IucA enzyme – biochemical, Tocris library, absorbance (AID 1345561; call rule not given here;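 further: 100% = enzyme without compound and 0% = no enzyme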); conditions: purified IucA enzyme assay, absorbance (OD) read-out; stronger effect = lower value;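 tested at 8 µM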
# [2] = signal quenchers or enhancers, Cy5 substrate/SSB – biochemical, NIH Clinical Collection, E. coli SSB, artefact control for HCV NS3 helicase inhibitor project (AID 743268; call rule not given here); conditions: Cy5-oligo bound E. coli SSB, fluorescence interference
# [3] = tested on: Hepatitis C virus NS3 helicase; test: blockers of NS3h binding to DNA – biochemical, fluorescence polarization, NIH Clinical Collection, primary screen (AID 743270; call rule not given here); conditions: NS3 helicase binding to Cy5-dT15 DNA, stronger effect = higher value, concentration not given here
# [4] = biological target: Single-stranded DNA-binding protein (Escherichia coli (strain K12)) (UniProt P0AGE0); test: SSB-ssDNA binding inhibitors – biochemical, fluorescence polarization, NIH Clinical Collection, counter-screen for HCV NS3 helicase inhibitor project (AID 743271; in the data active means inhibition above about 28%); conditions: E. coli SSB-DNA binding, stronger effect = higher value, concentration not given here
# [5] = compounds distorting NS3 helicase fluorescence signal – biochemical, NIH Clinical Collection, artefact control for HCV NS3 helicase inhibitor project (AID 743272; call rule not given here;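 further: HCV NS3 helicase with a Cy5 labelled single stranded DNA probe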); conditions: fluorescence interference counterscreen, HCV NS3 helicase assay; stronger effect = lower value
# [6] = tested on: F380Y/beta1; test: BK channel mutant inhibitors and activators – cell-based, U2OS BacMam, thallium flux, beta subunits, selectivity assay, profiling panel (AID 1259406); conditions: U2OS BacMam BK variants, at 30 µM;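 further: initial slope of Thallos dye fluorescence rise after thallium is added; log ratio against the mean of 0.3% DMSO vehicle wells on the same plate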
# [7] = tested on: F380Y/beta4; test: as above; conditions: U2OS BacMam BK variants, at 30 µM
# [8] = biological target: Calcium-activated potassium channel subunit alpha-1 (Homo sapiens) + Leucine-rich repeat-containing protein 26 (Homo sapiens) (UniProt Q12791+Q2I0M4); test: as above; conditions: U2OS BacMam BK variants, F380Y/Slo1WT/gamma1, at 30 µM
# [9] = tested on: R275C/beta4; test: as above; conditions: U2OS BacMam BK variants, at 30 µM
# [10] = tested on: R275C/Slo1WT/beta2; test: as above; conditions: U2OS BacMam BK variants, at 30 µM
# [11] = viability loss in pontine glioma line – cell-based, SU-DIPG-XVII, MIPE5.0, CellTiter-Glo, qHTS, dose response (AID 1347060; cut-off not given, nearly all actives have AC50 up to about 26 µM;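 on AC50: cells exposed to compound for 48 hours before viability readout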); conditions: CellTiter-Glo ATP luminescence
# [12] = viability loss in pontine glioma line – cell-based, SU-DIPG-XIII, MIPE4.0, CellTiter-Glo, qHTS, dose response (AID 1347061; cut-off not given, nearly all actives have AC50 up to about 37 µM;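 further: cells exposed to compound for 48 hours before readout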); conditions: CellTiter-Glo ATP luminescence
# [13] = viability loss in pontine glioma line – cell-based, SU-DIPG-IV, MIPE4.0, CellTiter-Glo, qHTS, dose response (AID 1347063; cut-off not given, nearly all actives have AC50 up to about 30 µM;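 further: compound exposure lasted 48 hours before the viability readout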); conditions: CellTiter-Glo ATP luminescence
# [14] = growth inhibition of DIPG cells – cell-based, MIPE4.0 library, CellTiter-Glo luminescence, qHTS (AID 1347066; cut-off not given, nearly all actives have AC50 up to about 30 µM;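 further: cells exposed to compound for 48 hours before readout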); conditions: SU-DIPG-VI viability, CellTiter-Glo ATP luminescence
# [15] = growth inhibition of DIPG cells – cell-based, MIPE5.0 library, qHTS (AID 1347068; cut-off not given, nearly all actives have IC50 up to about 30 µM;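 on IC50: cells exposed to compound for 48 hours before viability readout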); conditions: SU-DIPG-XXV viability
# [16] = growth inhibition, single agent or in combination, cell-based, chromothripsis tumors, cisplatin or BGB combos (AID 1671449; in the data active means inhibition above about 80%;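 further: cells exposed for 96 hours; 0% = vehicle DMSO and 100% = killing by high DMSO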); conditions: LFS_MB_P medulloblastoma cells
# [17] = growth inhibition, single agent and combos, cell-based, chromothripsis tumors, cisplatin or BGB combos (AID 1671450; in the data active means inhibition above about 80%;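 further: cells exposed to compound for four days; 0% = vehicle DMSO and 100% = cell killing by high DMSO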); conditions: HDN33 neuroblastoma cells, stronger effect = higher value
# [18] = growth inhibition, single agents and combos, HTB85, cell-based, BGB or cisplatin IC20 combos, synergistic combos for chromothripsis tumors (AID 1671453; in the data active means inhibition above about 80%;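 further: cells exposed for 96 hours before readout; 0% = vehicle DMSO and 100% = high DMSO killing control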); conditions: HTB85 osteosarcoma cells, drug combinations, stronger effect = higher value
# [19] = growth inhibition, MDA-MB-436, cell-based, BGB or cisplatin combos, synergistic combos for chromothripsis tumors (AID 1671458; call rule not given here;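 further: cells exposed for 96 hours; 0% = vehicle DMSO and 100% = killing by high DMSO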); conditions: MDA-MB-436 breast carcinoma growth inhibition, drug combinations, stronger effect = higher value
# [20] = BT084 cell growth, single and combined drugs, ICGC_MB145, cisplatin and BGB IC40 combos (AID 1671461; in the data active means inhibition above about 80%;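 further: cells exposed to drugs for 96 hours; 0% = vehicle DMSO and 100% = high DMSO full killing control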); conditions: BT084 medulloblastoma cells, drug combinations, stronger effect = higher value
# Calcium-activated potassium channel subunit alpha-1 (Homo sapiens) + Leucine-rich repeat-containing protein 26 (Homo sapiens), sequence (Q2I0M4 whole entry, looked up, one chain of several): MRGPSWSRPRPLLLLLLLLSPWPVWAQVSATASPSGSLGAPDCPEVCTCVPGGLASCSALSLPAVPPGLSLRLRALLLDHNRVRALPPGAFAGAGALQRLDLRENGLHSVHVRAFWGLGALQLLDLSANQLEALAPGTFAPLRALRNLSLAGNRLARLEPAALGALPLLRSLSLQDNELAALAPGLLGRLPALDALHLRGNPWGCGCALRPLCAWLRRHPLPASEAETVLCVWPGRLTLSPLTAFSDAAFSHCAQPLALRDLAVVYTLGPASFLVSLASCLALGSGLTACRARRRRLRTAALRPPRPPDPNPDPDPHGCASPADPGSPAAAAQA
structure (smiles),measurement,setting,value
c1ccc2nc(N3CCNCC3)ccc2c1,remaining activity,[1],102% (inactive)
CC(C)N(CCC(C(N)=O)(c1ccccc1)c1ccccn1)C(C)C (stereo not given),fluorescence ratio,[2],0.1 (active)
same,inhibition,[3],-3.18% (inactive)
same,inhibition,[4],-3.53% (inactive)
same,fluorescence ratio,[5],1.04 (inactive)
same,log fold change Tl+ flux,[6],0.0372 (inactive)
same,log fold change Tl+ flux,[7],0.017 (inactive)
same,log fold change Tl+ flux,[8],0.0168 (inactive)
same,log fold change Tl+ flux,[9],-0.0304 (inactive)
same,log fold change Tl+ flux,[10],0.00641 (inactive)
O=C(O)CCCc1ccc(N(CCCl)CCCl)cc1,fluorescence ratio,[2],1.06 (inactive)
same,inhibition,[3],-5% (inactive)
same,inhibition,[4],-4.29% (inactive)
same,fluorescence ratio,[5],1.01 (inactive)
same,AC50,[11],934 nM (active)
same,outcome,[12],inactive
same,outcome,[13],inactive
same,outcome,[14],inactive
same,outcome,[15],inactive
same,inhibition,"[16]; at 0.5 µM, stronger effect = higher value",-42.9% (inactive)
same,inhibition,"[16]; measured here: combination with BGB IC20, at 0.005 µM",-28.5%
same,inhibition,"[16]; measured here: combination with BGB IC40, at 0.005 µM",-27.3%
same,inhibition,"[16]; measured here: combination with BGB IC40, at 0.05 µM",-24.4%
same,inhibition,"[16]; measured here: combination with cisplatin, at 0.5 µM, stronger effect = higher value",-49.6%
same,inhibition,"[16]; measured here: combination with cisplatin, at 5 µM, stronger effect = higher value",-22.6%
same,inhibition,"[17]; BGB combo, at 5 µM",-4.28%
same,inhibition,[17]; at 0.5 µM,-4.71% (inactive)
same,inhibition,"[17]; cisplatin combo, at 5 µM",-10.3%
same,inhibition,"[17]; measured here: with BGB IC20 combination, at 0.5 µM",-8.37%
same,inhibition,"[17]; measured here: with cisplatin IC20 combination, at 0.5 µM",15.9%
same,inhibition,"[17]; single agent, at 5 µM",-10.9%
same,inhibition,[18]; at 0.5 µM,-18.7% (inactive)
same,inhibition,"[18]; measured here: with BGB IC20, at 0.5 µM",-46.7%
same,inhibition,"[18]; measured here: with BGB IC20, at 5 µM",-21.9%
same,inhibition,"[18]; measured here: with cisplatin IC20, at 0.5 µM",-11%
same,inhibition,"[18]; measured here: with cisplatin IC20, at 5 µM",-8.05%
same,inhibition,"[18]; single agent, at 5 µM",-6.46%
same,inhibition,[19]; at 0.5 µM,-23.5% (inactive)
same,inhibition,"[19]; measured here: BGB combination, at 0.5 µM",-17.2%
same,inhibition,"[19]; measured here: BGB combination, at 5 µM",-7.5%
same,inhibition,"[19]; measured here: cisplatin combination, at 0.5 µM",-37.9%
same,inhibition,"[19]; measured here: cisplatin combination, at 5 µM",-2.83%
same,inhibition,[20]; at 0.5 µM,-18.3% (inactive)
same,inhibition,"[20]; cisplatin combination, at 0.5 µM",-2.56%
same,inhibition,"[20]; cisplatin combination, at 5 µM",-9.03%
same,inhibition,"[20]; measured here: BGB IC40 combination 0.05 uM, at 0.05 µM",37.2%
same,inhibition,"[20]; single agent, at 5 µM",-26.4%
same,log fold change Tl+ flux,[6],0.0024 (inactive)
same,log fold change Tl+ flux,[7],-0.0475 (inactive)
same,log fold change Tl+ flux,[8],-0.00393 (inactive)
same,log fold change Tl+ flux,[9],-0.00696 (inactive)
same,log fold change Tl+ flux,[10],0.0346 (inactive)
COC(=O)C1=CCCN(C)C1,outcome,[13],inactive
same,outcome,[14],inactive
N[C@@H](Cc1ccc(N(CCCl)CCCl)cc1)C(=O)O,AC50,[11],4170 nM (active)
same,AC50,[13],13.2 µM (active)
same,IC50,[15],29.5 µM (active)
O=c1[nH]oc2c1CCNC2,remaining activity,[1],79% (inactive)
CN(C)[C@@H]1C(=O)C(C(N)=O)=C(O)[C@@]2(O)C(=O)C3=C(O)c4c(O)cccc4[C@@](C)(O)[C@H]3C[C@@H]12,outcome,[11],inactive
same,outcome,[12],inactive
same,outcome,[13],inactive
same,outcome,[14],inactive
same,outcome,[15],inactive
COc1ccc(C(CN(C)C)C2(O)CCCCC2)cc1 (stereo not given),fluorescence ratio,[2],1.07 (inactive)
same,inhibition,[3],-2.77% (inactive)
same,inhibition,[4],1.44% (inactive)
same,fluorescence ratio,[5],0.93 (inactive)
same,outcome,[12],inactive
same,outcome,[13],inactive
same,outcome,[14],inactive
same,log fold change Tl+ flux,[6],-0.0404 (inactive)
same,log fold change Tl+ flux,[7],0.00869 (inactive)
same,log fold change Tl+ flux,[8],-0.00535 (inactive)
same,log fold change Tl+ flux,[9],0.0192 (inactive)
same,log fold change Tl+ flux,[10],0.0327 (inactive)
CCC1(c2ccc(N)cc2)CCC(=O)NC1=O (stereo not given),fluorescence ratio,[2],1.03 (inactive)
same,inhibition,[3],-2.27% (inactive)
same,inhibition,[4],-2% (inactive)
same,fluorescence ratio,[5],1.04 (inactive)
same,outcome,[11],inactive
same,outcome,[12],inactive
same,outcome,[13],inactive
same,outcome,[14],inactive
same,outcome,[15],inactive
same,log fold change Tl+ flux,[6],-0.0309 (inactive)
same,log fold change Tl+ flux,[7],-0.00944 (inactive)
same,log fold change Tl+ flux,[8],-0.0199 (inactive)
same,log fold change Tl+ flux,[9],0.0132 (inactive)
same,log fold change Tl+ flux,[10],0.0134 (inactive)
CC(NC(C)(C)C)C(=O)c1cccc(Cl)c1 (stereo not given),fluorescence ratio,[2],1.04 (inactive) and 1.06 (inactive)
same,inhibition,[3],-3.56% (inactive) and 3.56% (inactive)
same,inhibition,[4],-3.18% (inactive) and 3.75% (inactive)
same,fluorescence ratio,[5],1 (inactive)
same,outcome,[11],inactive
same,outcome,[12],inactive
same,outcome,[13],inactive
same,outcome,[14],inactive
same,outcome,[15],inactive
same,log fold change Tl+ flux,[6],-0.0211 (inactive) and 0.0228 (inactive)
same,log fold change Tl+ flux,[7],-0.0339 (inactive) and 0.00749 (inactive)
same,log fold change Tl+ flux,[8],-0.0374 (inactive) and -0.0597 (inactive)
same,log fold change Tl+ flux,[9],-0.00901 (inactive) and 0.0176 (inactive)
same,log fold change Tl+ flux,[10],-0.0516 (inactive) and 0.0164 (inactive)
C=C(C)[C@H]1Cc2c(ccc3c2O[C@@H]2COc4cc(OC)c(OC)cc4[C@@H]2C3=O)O1,AC50,[11],1320 nM (active)
same,outcome,[12],inactive
O=C(O)c1nn(Cc2ccc(Cl)cc2Cl)c2ccccc12,remaining activity,[1],90.4% (inactive)
same,outcome,[11],inactive
same,outcome,[12],inactive
same,outcome,[13],inactive
same,outcome,[14],inactive
same,outcome,[15],inactive
C[C@@H]1C[C@@H]([C@H](O)CC2CC(=O)NC(=O)C2)C(=O)[C@@H](C)C1,AC50,[11],934 nM (active)
same,AC50,[13],0.469 µM (active)
same,outcome,[14],inactive
same,IC50,[15],0.934 µM (active)
